The results in this text go back to PubChem BioAssay.

Unmarked numbers belong to inactive results. Some of the results follow. The source made the active and inactive calls.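 The calls were made as follows, unless noted: active = inhibition above the hit cutoff set in the earlier primary screen (cut at about 27% in these data); inactive = the rest.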

Assay [1] has as its target Bcl-2-like protein 1 (Homo sapiens) (UniProt Q07817). Put plainly: Bcl-xL inhibitors blocking Bim BH3 binding, confirmation, counter-screen for MCL1 inhibitor project, biochemical, fluorescence polarization (AID 2166;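 active = inhibition above a cutoff equal to the mean inhibition of all tested compounds plus 3 SD, cut at about 30% in these data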). To be noted: GST-Bcl-xL / FITC-Bim BH3 peptide FP binding; at 10.9 µM; stronger effect = higher value.
Assay [2] has as its target Induced myeloid leukemia cell differentiation protein Mcl-1 (Homo sapiens) (UniProt Q07820). Put plainly: inhibitors of MCL1 binding to BIM-BH3, confirmation, biochemical, fluorescence polarization, triplicate (AID 2168;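 active = inhibition above the average of all tested compounds plus 3 SD, cut at about 40% in these data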;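 also: 0% = DMSO wells and 100% = unlabeled Bim-BH3 control peptide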). To be noted: GST-MCL1 / FITC-Bim-BH3 fluorescence polarization; at 10.9 µM; stronger effect = higher value. On the technique in general: Polarisation of emitted light reports the rotation of a fluorescent probe.

The target of assay [3] is Glutathione S-transferase omega-1 (Homo sapiens) (UniProt P78417). Put plainly: GSTO1 inhibitor hit confirmation, counter-screen for RBBP9 inhibitor project, biochemical, fluorescence polarization, triplicate (AID 2176;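 active = inhibition above the primary screen's cutoff, its mean inhibition plus 3 SD, cut at about 35% in these data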;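 also: loss of polarization as inhibitors block binding of rhodamine sulfonate ester activity probe; 0% = GSTO1 with DMSO and 100% = wells lacking GSTO1 enzyme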). The note with it: recombinant GSTO1, probe fluorescence polarization; at 5.96 µM; stronger effect = higher value. Background: The purpose of a counterscreen is to sort out artefacts and off-target activity.

Assay [4] addresses Insulin-degrading enzyme (Homo sapiens) (UniProt P14735). Put plainly: human IDE inhibitors in live cells, confirmation, fluorescence polarization, HEK cells, FAbetaB substrate (AID 435028;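 active = mean inhibition across triplicate wells above the cutoff set by the earlier primary insulin-degrading enzyme screen, cut at about 16% in these data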;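 also: 0% = DMSO wells and 100% = 60 µM reference IDE inhibitor Ii1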). The note with it: FAbetaB cleavage, at 5.59 µM, stronger effect = higher value.
Assay [5] can be described thus: cytotoxicity in HEK cells, cytotoxicity control for IDE inhibitor project, cell-based, luminescence (AID 449730; in the data active = inhibition above about 22%;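 also: 0% = vehicle wells and 100% = reference cytotoxic drug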). To be noted: HEK293 cytotoxicity, ATP luminescence; at 5.59 µM; stronger effect = higher value.
Assay [6] concerns the target Oxysterols receptor LXR-beta (Homo sapiens) (UniProt P55055). Put plainly: LXR agonists, Gal4 luciferase reporter, confirmation, counter-screen for hcDAF-12 agonist project, cell-based, luminescence, HEK293, H. contortus campaign (AID 743027;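 active = mean percent activation of the reporter above a cutoff set as the average over tested compounds plus their standard deviation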). To be noted: HEK293 Gal4-LXR tk-luc reporter, 24 h, at 6.8 µM, stronger effect = higher value, normalized: DMSO 0%, positive control 100%. (In general: In a reporter assay the amount or activity of a reporter protein is the signal.)

The test system of assay [7] is Nuclear hormone receptor DAF-12 (Haemonchus contortus). Put plainly: H. contortus DAF-12 receptor agonists, confirmation, cell-based, luminescence, HEK293, lit1-tk-luc, triplicate (AID 743032;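 active = mean activation across triplicate tests above the threshold derived from the earlier primary screen, cut at about 5.5% in these data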;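 also: 0% = DMSO only wells and 100% = 3 µM Δ7-dafachronic acid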). To be noted: HEK293 hcDAF-12 lit1-tk-luc reporter, at 6.8 µM, stronger effect = higher value, % of Δ7-dafachronic acid response.
Assay [8] has as its target Platelet-activating factor acetylhydrolase (Homo sapiens) (UniProt Q13093). Put plainly: pPAFAH (PLA2G7) enzyme inhibitors, confirmation, biochemical, fluorescence polarization, human (AID 463230;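 active = mean inhibition of the triplicate above the hit cutoff set for the earlier primary screen, cut at about 25% in these data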;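 also: 0% = enzyme with DMSO and 100% = wells lacking pPAFAH enzyme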). To be noted: recombinant pPAFAH, FP-Rh probe fluorescence polarization; at 3.39 µM; stronger effect = higher value.
The target of assay [9] is (Lyso)-N-acylphosphatidylethanolamine lipase (Mus musculus) (UniProt Q8VD66). Put plainly: ABHD4 inhibitors, retest, confirmation, biochemical, fluorescence polarization, mouse (AID 720658;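 active = mean inhibition across replicates above the hit cutoff set in the primary screen, cut at about 30% in these data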;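 also: 0% = wild-type ABHD4 with DMSO and 100% = catalytically dead S159A mutant with DMSO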). To be noted: purified mABHD4, FP-Rh probe fluorescence polarization; at 8.92 µM; stronger effect = higher value.
A short description of assay [10]: growth loss of phage-infected E. coli expressing H. pylori AddAB, confirmation, AddAB inhibitor project, absorbance, E. coli V3065, T4 phage, triplicate (AID 488942;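 active = mean inhibition above a set limit taken from the earlier primary screen, cut at about 13% in these data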;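 also: higher means less bacterial growth since AddAB block lets phage replicate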). The note with it: OD, at 11.9 µM, stronger effect = higher value, T4 phage with gene 2 nonsense mutations.
Assay [11] in a line: growth loss of RecBCD+ E. coli with mutant T4 phage, counter-screen for AddAB inhibitor project, absorbance, V66 E. coli (AID 488955;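 active = mean inhibition above the mean of solvent-only control wells plus 3 SD, cut at about 4% in these data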;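 also: optical density read after an 18 h incubation at 37 °C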). The note with it: OD growth, at 11.9 µM, stronger effect = higher value.
Assay [12] is described as follows: bacterial viability inhibition counter-screen, confirmation, counter-screen for AddAB inhibitor project, absorbance (AID 488956; in the data active = inhibition above about 25%). The note with it: absorbance (AddAB counterscreen), at 11.9 µM, stronger effect = higher value.
The target in assay [13] is Serine protease HTRA1 (Homo sapiens) (UniProt Q92743). Put plainly: HTRA1 protease inhibitors, retest, confirmation, biochemical, fluorescence polarization (AID 540248;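 active = mean inhibition over three repeats above a set limit taken from the earlier primary screen, cut at about 37% in these data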;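 also: 0% = HTRA1 with DMSO and 100% = wells lacking HTRA1; inhibitors block probe binding so polarization drops and inhibition rises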). To be noted: recombinant HTRA1, FP-rhodamine activity-based probe, at 5.96 µM, stronger effect = higher value.
Assay [14] can be described thus: growth loss of phage-infected RecBCD+ E. coli, confirmation, RecBCD inhibitor project, absorbance, E. coli V66, T4 gene 2 phage (AID 651982;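 active = mean inhibition over triplicates exceeding the hit threshold derived in the original primary screen, cut at about 11% in these data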). To be noted: E. coli V66 + T4 2- phage, growth OD; at 11.9 µM; stronger effect = higher value.
A short description of assay [15]: E. coli viability inhibition, counter-screen for RecBCD inhibitor project, absorbance, high throughput (AID 651983; in the data active = inhibition above about 20%;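 also: E. coli strain V66 grown with compound alone and no phage infection; 0% = bacteria with DMSO vehicle only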). The note with it: absorbance (OD) growth, at 11.9 µM, stronger effect = higher value.
Assay [16] can be described thus: growth loss of phage-infected AddAB-carrying E. coli, confirmation, counter-screen for RecBCD inhibitor project, absorbance, E. coli V3065, T4 phage (AID 651984;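 active = mean inhibition above the solvent-only control wells' mean plus 3 SD, cut at about 22% in these data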;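 also: higher means less bacterial growth from phage killing when AddAB is blocked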). To be noted: E. coli expressing H. pylori AddAB + T4 phage, OD growth; at 11.9 µM; stronger effect = higher value; gene 2 mutant T4, recBCD-deleted host.
Assay [17] deals with Toll-like receptor 9 (Homo sapiens) (UniProt Q9NR96). Put plainly: TLR9-MyD88 association inhibitors, retest, confirmation, cell-based, CHO, BLA complementation, fluorescence, triplicate (AID 540250;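 active = mean inhibition across three repeats above about 21% taken from the earlier screen, limit read from the data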;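 also: blue over green emission ratio reports constitutive TLR9 MyD88 association via BLA complementation; 0% = DMSO vehicle wells and 100% = clavulanate BLA inhibitor wells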). To be noted: CCF4 FRET ratio, at 4.98 µM, stronger effect = higher value.
Assay [18] can be described thus: beta-lactamase reporter inhibitors in CHO cells, artefact control for TLR9-MyD88 binding inhibitor project, cell-based, fluorescence (AID 540251;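 active = mean inhibition above a 50% cutoff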;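 also: counterscreen of TLR9-MyD88 hits on CMV-driven BLA in CHO-K1 cells; 0% = DMSO alone and 100% = clavulanate blocking BLA; higher means less blue over green ratio so more BLA blockade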). To be noted: CHO-BLA cells, CCF4 FRET ratio, at 4.98 µM, stronger effect = higher value.
Assay [19] is described as follows: CHO cell viability loss – luminescence, single concentration, cytotoxicity control for TLR9-MyD88 binding inhibitor project (AID 588336; in the data active = inhibition above about 11%). The note with it: TLR9-MyD88 CHO cells cytotoxicity, at 4.98 µM, stronger effect = higher value.
Assay [20] concerns the target Receptor-interacting serine/threonine-protein kinase 2 (Homo sapiens) (UniProt O43353). Put plainly: NOD2-RIPK2 binding disruptors, retest, confirmation, fluorescence, CHO cells, BLA complementation, triplicate (AID 624370;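 active = mean inhibition across replicates above a set limit taken from the earlier primary screen, cut at about 21% in these data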;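 also: 0% = DMSO-only wells and the high end = clavulanate BLA-blocked wells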). The note with it: CCF4 FRET, at 4.98 µM, stronger effect = higher value.
Assay [21] in a line: beta-lactamase reporter inhibitors in CHO cells, confirmation, artefact control for NOD2-RIPK2 interaction inhibitor project, cell-based, CHO-K1 CMV-bla, CCF4 FRET, fluorescence (AID 624371;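 active = mean inhibition above the low-control mean inhibition plus three low-control SD, cut at about 11% in these data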;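 also: 0% = DMSO only wells and 100% = clavulanate high control wells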). To be noted: CCF4 FRET ratio, counterscreen, at 4.98 µM, stronger effect = higher value.
Assay [22] addresses Nuclear receptor coactivator 3 (Homo sapiens) (UniProt Q9Y6Q9). Put plainly: SRC3 coactivator transcriptional activity inhibitors, confirmation, cell-based, luminescence, quadruplicate (AID 588792;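 active = mean inhibition over 43.08%, the solvent-only control mean plus 3 SD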;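 also: 0% = DMSO treated cells and 100% = gossypol at 36 µM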). The note with it: HEK293 GAL4-SRC3 luciferase reporter, at 3.6 µM, stronger effect = higher value.
Assay [23] concerns transactivating tegument protein VP16 (Human herpesvirus 1), Gal4-VP16 luciferase reporter. Put plainly: VP16 transactivation inhibitors, counter-screen for SRC3 inhibitor project, cell-based, luminescence, high throughput (AID 588794; in the data active = inhibition above about 30%). To be noted: mammalian cells, VP16-driven luciferase reporter luminescence; at 3.6 µM; stronger effect = higher value.
Assay [24] addresses Nuclear receptor coactivator 1 (Homo sapiens) (UniProt Q15788). Put plainly: SRC1 coactivator transcriptional activity inhibitors, confirmation, cell-based, luminescence, quadruplicate (AID 588820;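 active = mean inhibition above 46.68%, the untreated control wells mean plus 3 SD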;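 also: 0% = DMSO wells and 100% = gossypol 36 µM treated wells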). The note with it: HEK293 GAL4-SRC1 luciferase reporter, at 3.6 µM, stronger effect = higher value.
Assay [25] is described as follows: VP16 transactivation inhibitors, counter-screen for SRC1 inhibitor project, cell-based, luminescence, high throughput (AID 588824; in the data active = inhibition above about 25%). To be noted: cell-based VP16 transactivation luciferase luminescence; at 3.6 µM; stronger effect = higher value.
A short description of assay [26]: StAR promoter reporter inhibitors, counter-screen for LRH-1 inverse agonist project, cell-based, luminescence, high throughput (AID 651611; in the data active = inhibition above about 28%). The note with it: StAR promoter luciferase reporter counterscreen, at 3.6 µM, stronger effect = higher value.
Assay [27] is described as follows: VP16 transactivation reporter inhibitors, counter-screen for LRH-1 inverse agonist project, cell-based, luminescence, high throughput (AID 651615; in the data active = inhibition above about 33%). To be noted: Gal4-VP16 luciferase reporter cells, at 3.6 µM, stronger effect = higher value.
For assay [28], the target named is Protein phosphatase methylesterase 1 (Homo sapiens) (UniProt Q9Y570). Put plainly: PME-1 inhibitor activity retest, confirmation, biochemical, fluorescence polarization, FP-Rh probe, triplicate (AID 2171).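 Also: 0% = enzyme with DMSO and 100% = wells lacking PME-1.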 The note with it: recombinant PME-1, FP-Rh probe fluorescence polarization; at 5.9 µM; stronger effect = higher value.
Chain of Protein phosphatase methylesterase 1 (Homo sapiens) (Q9Y570 whole entry, looked up): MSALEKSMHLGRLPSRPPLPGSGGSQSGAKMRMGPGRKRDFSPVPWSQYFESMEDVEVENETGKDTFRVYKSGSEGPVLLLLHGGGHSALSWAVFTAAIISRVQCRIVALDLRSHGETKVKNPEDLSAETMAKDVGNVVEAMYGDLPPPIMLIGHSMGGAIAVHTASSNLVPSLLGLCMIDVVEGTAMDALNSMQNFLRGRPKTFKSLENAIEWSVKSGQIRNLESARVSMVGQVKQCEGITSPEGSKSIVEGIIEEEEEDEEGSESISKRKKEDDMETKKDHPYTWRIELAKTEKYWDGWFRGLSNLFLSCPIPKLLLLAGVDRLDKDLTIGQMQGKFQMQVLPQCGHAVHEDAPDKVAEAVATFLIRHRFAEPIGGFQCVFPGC

Chain of Induced myeloid leukemia cell differentiation protein Mcl-1 (Homo sapiens) (Q07820 whole entry, looked up): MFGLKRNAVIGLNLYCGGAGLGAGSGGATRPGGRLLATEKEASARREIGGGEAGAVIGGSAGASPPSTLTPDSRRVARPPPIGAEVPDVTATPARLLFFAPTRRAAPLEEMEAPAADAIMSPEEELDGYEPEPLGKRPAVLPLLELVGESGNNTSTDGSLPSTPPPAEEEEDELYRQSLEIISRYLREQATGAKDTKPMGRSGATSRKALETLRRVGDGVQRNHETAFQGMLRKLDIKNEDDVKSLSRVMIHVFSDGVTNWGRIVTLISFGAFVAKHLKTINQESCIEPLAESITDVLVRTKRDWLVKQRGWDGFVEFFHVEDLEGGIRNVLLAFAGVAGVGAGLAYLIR
Chain of Bcl-2-like protein 1 (Homo sapiens) (Q07817 whole entry, looked up): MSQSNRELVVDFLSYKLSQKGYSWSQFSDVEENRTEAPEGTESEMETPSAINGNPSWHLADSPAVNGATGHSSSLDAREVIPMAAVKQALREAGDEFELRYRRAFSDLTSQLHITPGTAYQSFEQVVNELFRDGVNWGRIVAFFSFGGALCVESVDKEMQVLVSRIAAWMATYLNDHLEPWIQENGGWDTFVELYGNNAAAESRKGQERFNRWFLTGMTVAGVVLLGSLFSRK
Chain of (Lyso)-N-acylphosphatidylethanolamine lipase (Mus musculus) (Q8VD66 whole entry, looked up): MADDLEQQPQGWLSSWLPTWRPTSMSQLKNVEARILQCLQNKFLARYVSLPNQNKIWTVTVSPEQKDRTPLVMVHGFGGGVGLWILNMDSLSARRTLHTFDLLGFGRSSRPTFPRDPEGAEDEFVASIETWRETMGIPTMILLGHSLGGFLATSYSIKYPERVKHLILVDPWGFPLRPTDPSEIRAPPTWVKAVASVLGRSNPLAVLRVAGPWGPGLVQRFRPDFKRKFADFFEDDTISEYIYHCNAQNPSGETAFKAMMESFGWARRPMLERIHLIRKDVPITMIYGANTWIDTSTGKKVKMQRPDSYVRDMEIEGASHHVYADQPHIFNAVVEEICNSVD
Chain of Oxysterols receptor LXR-beta (Homo sapiens) (P55055 whole entry, looked up, the tested form may be a part): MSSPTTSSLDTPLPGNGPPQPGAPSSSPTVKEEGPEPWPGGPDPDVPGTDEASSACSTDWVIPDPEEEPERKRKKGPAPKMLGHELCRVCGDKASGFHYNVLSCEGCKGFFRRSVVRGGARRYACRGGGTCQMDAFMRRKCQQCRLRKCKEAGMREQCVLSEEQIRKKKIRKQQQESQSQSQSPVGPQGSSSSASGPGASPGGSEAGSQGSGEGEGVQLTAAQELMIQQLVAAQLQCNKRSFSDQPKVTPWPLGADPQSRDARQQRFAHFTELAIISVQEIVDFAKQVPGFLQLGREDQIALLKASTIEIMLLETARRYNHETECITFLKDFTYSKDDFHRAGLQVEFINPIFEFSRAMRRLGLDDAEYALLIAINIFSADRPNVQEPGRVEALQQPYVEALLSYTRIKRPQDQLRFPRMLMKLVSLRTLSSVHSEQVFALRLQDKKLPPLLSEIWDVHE
Chain of Insulin-degrading enzyme (Homo sapiens) (P14735 whole entry, looked up): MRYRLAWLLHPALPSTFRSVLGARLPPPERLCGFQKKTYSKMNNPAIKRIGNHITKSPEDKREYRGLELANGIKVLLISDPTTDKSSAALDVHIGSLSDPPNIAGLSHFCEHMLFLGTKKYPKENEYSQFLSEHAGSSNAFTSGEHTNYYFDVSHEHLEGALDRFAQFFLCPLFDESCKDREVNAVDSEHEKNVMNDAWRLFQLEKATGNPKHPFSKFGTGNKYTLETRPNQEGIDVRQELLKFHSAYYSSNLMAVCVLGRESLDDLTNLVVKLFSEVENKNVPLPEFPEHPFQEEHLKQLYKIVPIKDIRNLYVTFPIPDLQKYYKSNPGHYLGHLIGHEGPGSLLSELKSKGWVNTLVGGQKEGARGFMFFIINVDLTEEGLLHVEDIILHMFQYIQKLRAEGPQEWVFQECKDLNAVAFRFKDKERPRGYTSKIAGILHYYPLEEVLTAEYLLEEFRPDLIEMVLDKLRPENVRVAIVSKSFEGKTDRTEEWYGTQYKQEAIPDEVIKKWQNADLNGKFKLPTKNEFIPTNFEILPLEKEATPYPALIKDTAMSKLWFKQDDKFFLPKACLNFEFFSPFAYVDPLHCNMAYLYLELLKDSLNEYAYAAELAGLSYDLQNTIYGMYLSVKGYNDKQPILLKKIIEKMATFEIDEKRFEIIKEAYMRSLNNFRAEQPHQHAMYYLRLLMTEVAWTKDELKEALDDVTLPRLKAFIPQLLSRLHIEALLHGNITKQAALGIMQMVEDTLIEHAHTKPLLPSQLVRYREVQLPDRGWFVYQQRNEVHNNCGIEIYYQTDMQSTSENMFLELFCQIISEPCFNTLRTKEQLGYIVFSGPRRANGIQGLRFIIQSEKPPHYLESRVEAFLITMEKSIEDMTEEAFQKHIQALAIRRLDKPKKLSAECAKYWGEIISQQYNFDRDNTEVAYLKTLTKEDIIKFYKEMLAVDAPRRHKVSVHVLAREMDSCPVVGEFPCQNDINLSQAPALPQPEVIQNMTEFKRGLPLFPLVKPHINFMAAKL
Chain of Platelet-activating factor acetylhydrolase (Homo sapiens) (Q13093 whole entry, looked up): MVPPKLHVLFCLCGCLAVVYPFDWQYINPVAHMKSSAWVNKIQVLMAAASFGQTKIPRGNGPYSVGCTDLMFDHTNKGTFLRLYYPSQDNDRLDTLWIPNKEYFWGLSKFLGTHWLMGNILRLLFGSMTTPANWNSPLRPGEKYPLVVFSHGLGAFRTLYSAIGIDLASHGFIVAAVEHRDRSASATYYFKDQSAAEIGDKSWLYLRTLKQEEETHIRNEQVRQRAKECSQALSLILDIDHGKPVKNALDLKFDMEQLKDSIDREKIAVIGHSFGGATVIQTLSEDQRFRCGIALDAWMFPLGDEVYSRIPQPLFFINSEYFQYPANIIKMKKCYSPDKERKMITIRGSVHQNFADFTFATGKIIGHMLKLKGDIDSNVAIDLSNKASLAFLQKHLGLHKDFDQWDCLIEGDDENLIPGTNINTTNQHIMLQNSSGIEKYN
Chain of Toll-like receptor 9 (Homo sapiens) (Q9NR96 whole entry, looked up): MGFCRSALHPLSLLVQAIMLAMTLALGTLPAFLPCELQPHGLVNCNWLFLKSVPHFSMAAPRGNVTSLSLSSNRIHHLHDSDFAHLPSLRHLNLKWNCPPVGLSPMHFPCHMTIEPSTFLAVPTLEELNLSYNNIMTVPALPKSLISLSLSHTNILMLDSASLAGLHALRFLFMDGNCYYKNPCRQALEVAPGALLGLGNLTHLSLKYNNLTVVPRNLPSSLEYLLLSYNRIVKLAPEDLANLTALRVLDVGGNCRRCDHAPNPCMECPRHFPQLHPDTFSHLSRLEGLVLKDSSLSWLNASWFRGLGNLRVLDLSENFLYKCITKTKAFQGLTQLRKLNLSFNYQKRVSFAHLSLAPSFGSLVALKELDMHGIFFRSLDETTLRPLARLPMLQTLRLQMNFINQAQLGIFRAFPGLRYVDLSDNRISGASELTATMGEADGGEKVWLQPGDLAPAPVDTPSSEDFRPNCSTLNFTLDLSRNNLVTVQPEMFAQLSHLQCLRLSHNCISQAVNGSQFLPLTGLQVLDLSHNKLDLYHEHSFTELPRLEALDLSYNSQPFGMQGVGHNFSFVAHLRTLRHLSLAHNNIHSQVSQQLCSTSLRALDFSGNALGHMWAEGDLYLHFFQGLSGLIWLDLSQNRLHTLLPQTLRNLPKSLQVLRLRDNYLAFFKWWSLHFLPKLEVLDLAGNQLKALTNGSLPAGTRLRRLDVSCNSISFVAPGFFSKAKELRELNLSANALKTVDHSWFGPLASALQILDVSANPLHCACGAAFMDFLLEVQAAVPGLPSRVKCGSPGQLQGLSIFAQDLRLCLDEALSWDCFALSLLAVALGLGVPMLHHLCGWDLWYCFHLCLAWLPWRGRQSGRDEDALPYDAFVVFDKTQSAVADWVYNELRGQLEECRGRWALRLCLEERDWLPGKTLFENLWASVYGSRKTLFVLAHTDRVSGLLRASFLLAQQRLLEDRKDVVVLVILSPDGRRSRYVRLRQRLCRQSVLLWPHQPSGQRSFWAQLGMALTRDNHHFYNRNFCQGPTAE
Chain of Glutathione S-transferase omega-1 (Homo sapiens) (P78417 whole entry, looked up): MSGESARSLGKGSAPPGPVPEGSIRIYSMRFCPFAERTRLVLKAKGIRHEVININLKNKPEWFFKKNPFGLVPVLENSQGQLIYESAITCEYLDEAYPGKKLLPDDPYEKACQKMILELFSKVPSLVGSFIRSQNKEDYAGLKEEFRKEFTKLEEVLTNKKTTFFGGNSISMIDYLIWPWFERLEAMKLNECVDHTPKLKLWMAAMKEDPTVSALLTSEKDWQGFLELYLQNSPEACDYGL

As a reminder, the inhibition is the relative decrease from the control value, in per cent. Turning to `COc1cc([C@H](Cc2ccccc2)NC(C)=O)oc(=O)c1`, the results for the inhibition in [1] and in assay [2] were 37.8% (active) and 40.9% (active), respectively.
`Cc1ccc(S(=O)(=O)C(C#N)c2nc3ccccc3nc2N2CCCC2)cc1C` (centres undefined): the inhibition in assay [1] is 74.9% (active); in assay [2], 82.8% (active); in [3], 26.5%.
As to `O=C(COC(=O)c1ccccc1C(=O)N1CCN(c2ccccc2)CC1)NCc1ccccc1`, the inhibition was 22.1% in assay [1] and 16.5% in assay [2].
For `CC(C)(C)OC(=O)NCCCC1=CC2=CC(=O)C(C)(OC(=O)c3ccco3)C(=O)C2=CO1` (centres undefined), in that order: 26.3% and 36.3%.
For `COC(=O)C[n+]1cccc2ccccc21`, in that order: 142% (active) and 173% (active).
Turning to `COc1ccc(Nc2cc(Cl)ccc2C(=O)O)cn1`, the inhibition is 38.7% (active) in [1] and 53.5% (active) in [2].
The matching figures for `O=c1[nH]c(=S)[nH]c2[nH]c(=S)[nH]c12`: 42.2% (active) and 98.7% (active).
For `COc1ccc(Cl)cc1NC(=O)CCS(=O)(=O)c1ccc(Br)cc1`, in that order: 6.91% and 46.5% (active).
For `C1=C(N2CCOCC2)/C(=C/c2nc3ccccc3[nH]2)CC1`, in that order: 55.3% (active) and 63% (active).
For the compound `Cc1cc(C)c(/C=C2\C(=O)Nc3ccccc32)[nH]1`, the results for the inhibition in assay [4] and in assay [5] were 83.6% (active) and 5.65%, respectively. The activation in [6] is 0.33%; in assay [7] it was 7.13% (active).
`Cc1cc2nc3c(=O)n(Cc4ccccc4)c(=O)[nH]c3nc2cc1N`: the inhibition in assay [4] is 66.8% (active); in assay [5] it was 8.2%; in assay [8] it was 29.3% (active); in assay [9] it was 82.2% (active).
As for `COc1ccc(N2CC(C(=O)NCCN3C(=O)S/C(=C\c4cccnc4)C3=O)CC2=O)c(OC)c1` (centres undefined), the inhibition in assay [8] is 0.49%.
For `O=c1ccc2c(-c3ccccc3S(=O)(=O)O)c3ccc(O)c(O)c3oc-2c1O`, the inhibition in assay [10] was 7.55%; in [11], 11% (active); in assay [12], 2.03%; in assay [13] it was -1.72%; in assay [9] it was -24.3%.
Turning to `C=C1c2c(Cl)ccc(O)c2C(O)=C2C(=O)[C@]3(O)C(O)=C(C(N)=O)C(=O)[C@@H](N(C)C)[C@@H]3[C@@H](O)C12` (some centres undefined), the inhibition in assay [10] is 102% (active); in assay [11], 101% (active); in assay [12], 104% (active); in [14], 102% (active); in [15], 105% (active); in [16] it was 104% (active).
Take `Nc1cccc2c1C(=O)N(Cc1nnc(-c3ccccc3Br)o1)C2=O`: the inhibition is 16.4% in [17]; 19.9% in assay [18]; 3.2% in assay [19]; 37.4% (active) in assay [20]; 41.6% (active) in assay [21].
In the case of `Cc1cccn2c(=O)c3cc(C(=O)NCCN4CCOCC4)c(=N)n(Cc4cccnc4)c3nc12`, the inhibition in assay [22] is 22.5%; in assay [23], 20.1%; in [24], 24.4%; in assay [25], 17.3%; in assay [26], 21.2%; in [27], 28.6%.
Regarding `COc1ccc(Nc2nc(-c3cccnc3)nc3ccccc23)cn1`, the inhibition was 28.2% (active) in assay [26] and -10.3% in [27].
As to `Cc1nn(C(=O)c2ccoc2C)c(N)c1-c1ccccc1`, the activation in assay [6] is 0.39%; in assay [7], 2.6%.
`Cc1cccc2cc(/C=N/Nc3ccc(C(=O)O)cc3)c(Cl)nc12`: the inhibition in [28] is 43.7% (active).
With `CCc1nnc(NC(=O)c2sc3nc4cc(C)ccc4cc3c2N)s1`, the inhibition in assay [28] is 31.8% (active).
The same measure, in the same setting: with `CC1(C)CC(=O)C2=C(C1)N(CCN1CCOCC1)C1=C(C(=O)CC(C)(C)C1)C2c1cccc(F)c1` the figure was 25.2%; with `O=C(N/N=C/c1c(Cl)[nH]c2ccccc12)c1ccc2c(c1)OCCO2`, 20.6%; with `Oc1ccc(Br)cc1-c1nc2cnccn2c1NC1CCCC1`, 21.4%.
For `Nc1c(C(=O)Nc2cccc(C(=O)O)c2)sc2nc3c(cc12)CCCC3`, in assay [28], the inhibition is 30.8% (active).
On the same count and under the same terms, the result for `CCOC(=O)c1ccc(Nc2nc(N)c3cc(OC)c(OC)cc3n2)cc1` reads 27.9% (active); that for `Cn1c(=O)c(Nc2ccc(Cl)cc2)c2c3c(cccc31)C(=O)c1ccccc1-2`, 62.5% (active).
The same measure, in the same setting: with `CCOC(=O)CCc1c(C)nc(SCCCn2c(=O)[nH]c3ccccc32)c(C#N)c1C` the figure was 22.6%.
For `COc1ccc2[nH]c(=O)c(-c3noc(-c4ccccc4)n3)cc2c1`, the inhibition in assay [28] is 28.2% (active).
Regarding `CN=c1scc(-c2cccs2)n1/N=C/c1ccc(O)c(O)c1O`, the inhibition in assay [28] was 50.1% (active).
Regarding `Cc1cccc(OCCn2cc(/C=N/NC(=O)c3ccncc3)c3ccccc32)c1`, the inhibition in [28] is 2.22%.
Same read-out and setting: the result for `O=c1[nH][nH]c2cc(=O)n(-c3cccc(C(F)(F)F)c3)nc12` reads 28.5% (active); that for `c1ccc2sc(Nc3nc4cc5c(cc4s3)OCO5)nc2c1`, 49.7% (active).
The same measure, in the same setting: with `O=C(O)c1ccccc1Nc1cccc(OCc2ccc3ccccc3n2)c1` the figure was 20%.
